Measured values published in PubChem BioAssay.
The source made the active and inactive calls.

Experiments:
[1] = binders of probe aFSTL3 on microarray, primary screen, stem cell growth factor project, biochemical, small-molecule microarray, fluorescence 635/667 (AID 1064); conditions: higher = more signal;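 also: measures binding of the biotinylated anti-FSTL3 antibody to printed compounds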
[2] = binders from COS7 lysate, DM2A8 probe, primary screen, torsin A project, cell lysate, small-molecule microarray, fluorescence 635/667 (AID 1065); conditions: higher = more signal, COS7 lysate expressing mutant human TOR1A
[3] = binders of probe aFGF2 on microarray, primary screen, stem cell growth factor project, biochemical, small-molecule microarray, fluorescence 635/667 (AID 1067); conditions: higher = more signal;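 also: measures binding of biotinylated aFGF2 protein to printed compounds on slides; z-score merges feature fluorescence and signal-to-noise across triplicate slides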
[4] = binders of probe aFGF10 on microarray, primary screen, stem cell growth factor project, biochemical, small-molecule microarray, fluorescence 635/667 (AID 1071); conditions: higher = more signal;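 also: score merges 667 nm spot intensity and signal to noise from triplicate slides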
[5] = target: Neurogenic locus notch homolog protein 2 (Homo sapiens) (UniProt Q04721); experiment: Notch2 binders on small-molecule microarrays, primary screen, biochemical, small-molecule microarray, 635 nm fluorescence, stem cell growth factors (AID 1073); conditions: Notch2 binding, higher = more signal
[6] = target: Pro-neuregulin-1, membrane-bound isoform (Homo sapiens) (UniProt Q02297); experiment: NRG1 binders on small-molecule microarrays, primary screen, psychiatric disease protein project, biochemical, small-molecule microarray, fluorescence 635/667 (AID 1075); conditions: NRG1 binding, 635 nm fluorescence, higher = more signal;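 also: score combines 667 nm spot fluorescence with signal to noise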
[7] = test system: Neuregulin-1 EGF-like domain; experiment: binders of neuregulin-1 EGF-like domain, primary screen, biochemical, small-molecule microarray, 635 nm fluorescence (AID 1081); conditions: small-molecule microarray binding, higher = more signal;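 also: binding of the protein to compounds printed on small-molecule microarray slides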
[8] = FRG1 promoter luciferase signal modulators, primary screen, FRG1 inhibition for FSHD, cell-based, C2C12 myotubes, firefly/Renilla luciferase, luminescence (AID 1084); conditions: higher = more signal, called active from +8 up or from −8 down
[9] = binders of probe aFST on microarray, primary screen, stem cell growth factor project, biochemical, small-molecule microarray, fluorescence 635/667 (AID 1086); conditions: higher = more signal;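 also: score merges 667 nm fluorescence with signal-to-noise of each printed compound spot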
[10] = binders of probe aHhip on microarray, primary screen, stem cell growth factor project, biochemical, small-molecule microarray, fluorescence 635/667 (AID 1087); conditions: higher = more signal;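 also: score merges spot fluorescence at 667nm with spot signal to noise ratio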
[11] = test system: PRMT1 (protein arginine N-methyltransferase 1); experiment: PRMT1 binders on small-molecule microarrays, primary screen, biochemical, small-molecule microarray, 635 nm fluorescence (AID 1088); conditions: small-molecule microarray binding, higher = more signal;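 also: binding of Prmt1 protein to compounds spotted on small-molecule microarray slides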
[12] = yeast growth modulation, basal conditions, primary screen, YJM789 clinical isolate, OD600, 24 h (AID 1089);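 also: growth of clinical yeast isolate S. cerevisiae YJM 789 seeded 1000 cells per well; test concentration not given here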; conditions: S. cerevisiae YJM789 growth, higher = more signal, called active from +8 up or from −8 down
[13] = fission yeast growth modulation, primary screen, strain 972, OD600, 24 h, no modulator (AID 1090);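 also: basal condition with compound alone and no growth modifier present; test concentration not given here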; conditions: S. pombe 972 growth, higher = more signal, called active from +8 up or from −8 down
[14] = S. cerevisiae growth modulation with rapamycin, primary screen, strain BY4716, OD600, 96 h (AID 1091); conditions: higher = more signal, called active from +8 up or from −8 down; also: test concentration not given here
[15] = target: Torsin-1A-interacting protein 2 (Homo sapiens) (UniProt Q8NFQ8); experiment: LULL1 binders on small-molecule microarray, primary screen, cell lysate, human LULL1 lysate, 635/667 nm fluorescence (AID 1092); conditions: hLULL1 lysate binding, 635 nm fluorescence, higher = more signal;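 also: probe is lysate of COS7 cells overexpressing human LULL1; score merges per-feature 667 nm fluorescence with signal-to-noise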
[16] = E. coli growth modulation, two-sided OD650, primary screen, E. coli filamentation project, strain DRC41, 24 h (AID 1093); conditions: OD650, 24 h, higher = more signal, called active from +8 up or from −8 down;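 also: MC1000 strain lacking acrAB efflux and sulA so SOS filamentation is blocked; test concentration not given here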
[17] = small-molecule microarray binders of probe aLefty2, primary screen, biochemical, biotinylated probe, 635/667 nm fluorescence (AID 1094); conditions: higher = more signal;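 also: score merges spot fluorescence near 667 nm with spot signal-to-noise ratio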
[18] = test system: Noggin (protein binding on small-molecule microarray); experiment: Noggin binders on small-molecule microarray, primary screen, biochemical, 635/667 nm fluorescence (AID 1095); conditions: 635 nm fluorescence, higher = more signal;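 also: score merges 667 nm feature fluorescence with signal to noise over triplicate slides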
[19] = target: Neurogenic locus notch homolog protein 3 (Homo sapiens) (UniProt Q9UM47); experiment: NOTCH3 binders on small-molecule microarray, primary screen, biochemical, 635/667 nm fluorescence (AID 1096); conditions: NOTCH3 binding, 635 nm fluorescence, higher = more signal
[20] = small-molecule microarray binders of probe aEGFR, primary screen, biochemical, biotinylated probe, 635/667 nm fluorescence (AID 1097); conditions: higher = more signal;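 also: probe is a biotinylated anti-EGFR antibody binding compounds printed on slides; score combines fluorescence near 667 nm and signal to noise of each spot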

Sequence of Torsin-1A-interacting protein 2 (Homo sapiens) (Q8NFQ8 whole entry, looked up): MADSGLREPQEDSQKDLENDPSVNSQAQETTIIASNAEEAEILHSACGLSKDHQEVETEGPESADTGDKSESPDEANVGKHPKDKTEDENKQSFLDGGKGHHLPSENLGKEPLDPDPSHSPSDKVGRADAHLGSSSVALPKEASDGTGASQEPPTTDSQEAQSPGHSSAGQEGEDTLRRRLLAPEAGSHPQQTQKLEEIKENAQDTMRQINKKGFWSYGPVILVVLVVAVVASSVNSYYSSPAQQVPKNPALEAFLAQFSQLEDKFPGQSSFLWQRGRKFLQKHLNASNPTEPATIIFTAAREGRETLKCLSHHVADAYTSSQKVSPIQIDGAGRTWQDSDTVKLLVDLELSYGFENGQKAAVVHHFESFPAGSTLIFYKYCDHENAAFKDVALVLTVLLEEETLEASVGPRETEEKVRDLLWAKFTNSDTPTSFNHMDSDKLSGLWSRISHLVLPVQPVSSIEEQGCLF
Sequence of Neurogenic locus notch homolog protein 2 (Homo sapiens) (Q04721 whole entry, looked up, canonical isoform): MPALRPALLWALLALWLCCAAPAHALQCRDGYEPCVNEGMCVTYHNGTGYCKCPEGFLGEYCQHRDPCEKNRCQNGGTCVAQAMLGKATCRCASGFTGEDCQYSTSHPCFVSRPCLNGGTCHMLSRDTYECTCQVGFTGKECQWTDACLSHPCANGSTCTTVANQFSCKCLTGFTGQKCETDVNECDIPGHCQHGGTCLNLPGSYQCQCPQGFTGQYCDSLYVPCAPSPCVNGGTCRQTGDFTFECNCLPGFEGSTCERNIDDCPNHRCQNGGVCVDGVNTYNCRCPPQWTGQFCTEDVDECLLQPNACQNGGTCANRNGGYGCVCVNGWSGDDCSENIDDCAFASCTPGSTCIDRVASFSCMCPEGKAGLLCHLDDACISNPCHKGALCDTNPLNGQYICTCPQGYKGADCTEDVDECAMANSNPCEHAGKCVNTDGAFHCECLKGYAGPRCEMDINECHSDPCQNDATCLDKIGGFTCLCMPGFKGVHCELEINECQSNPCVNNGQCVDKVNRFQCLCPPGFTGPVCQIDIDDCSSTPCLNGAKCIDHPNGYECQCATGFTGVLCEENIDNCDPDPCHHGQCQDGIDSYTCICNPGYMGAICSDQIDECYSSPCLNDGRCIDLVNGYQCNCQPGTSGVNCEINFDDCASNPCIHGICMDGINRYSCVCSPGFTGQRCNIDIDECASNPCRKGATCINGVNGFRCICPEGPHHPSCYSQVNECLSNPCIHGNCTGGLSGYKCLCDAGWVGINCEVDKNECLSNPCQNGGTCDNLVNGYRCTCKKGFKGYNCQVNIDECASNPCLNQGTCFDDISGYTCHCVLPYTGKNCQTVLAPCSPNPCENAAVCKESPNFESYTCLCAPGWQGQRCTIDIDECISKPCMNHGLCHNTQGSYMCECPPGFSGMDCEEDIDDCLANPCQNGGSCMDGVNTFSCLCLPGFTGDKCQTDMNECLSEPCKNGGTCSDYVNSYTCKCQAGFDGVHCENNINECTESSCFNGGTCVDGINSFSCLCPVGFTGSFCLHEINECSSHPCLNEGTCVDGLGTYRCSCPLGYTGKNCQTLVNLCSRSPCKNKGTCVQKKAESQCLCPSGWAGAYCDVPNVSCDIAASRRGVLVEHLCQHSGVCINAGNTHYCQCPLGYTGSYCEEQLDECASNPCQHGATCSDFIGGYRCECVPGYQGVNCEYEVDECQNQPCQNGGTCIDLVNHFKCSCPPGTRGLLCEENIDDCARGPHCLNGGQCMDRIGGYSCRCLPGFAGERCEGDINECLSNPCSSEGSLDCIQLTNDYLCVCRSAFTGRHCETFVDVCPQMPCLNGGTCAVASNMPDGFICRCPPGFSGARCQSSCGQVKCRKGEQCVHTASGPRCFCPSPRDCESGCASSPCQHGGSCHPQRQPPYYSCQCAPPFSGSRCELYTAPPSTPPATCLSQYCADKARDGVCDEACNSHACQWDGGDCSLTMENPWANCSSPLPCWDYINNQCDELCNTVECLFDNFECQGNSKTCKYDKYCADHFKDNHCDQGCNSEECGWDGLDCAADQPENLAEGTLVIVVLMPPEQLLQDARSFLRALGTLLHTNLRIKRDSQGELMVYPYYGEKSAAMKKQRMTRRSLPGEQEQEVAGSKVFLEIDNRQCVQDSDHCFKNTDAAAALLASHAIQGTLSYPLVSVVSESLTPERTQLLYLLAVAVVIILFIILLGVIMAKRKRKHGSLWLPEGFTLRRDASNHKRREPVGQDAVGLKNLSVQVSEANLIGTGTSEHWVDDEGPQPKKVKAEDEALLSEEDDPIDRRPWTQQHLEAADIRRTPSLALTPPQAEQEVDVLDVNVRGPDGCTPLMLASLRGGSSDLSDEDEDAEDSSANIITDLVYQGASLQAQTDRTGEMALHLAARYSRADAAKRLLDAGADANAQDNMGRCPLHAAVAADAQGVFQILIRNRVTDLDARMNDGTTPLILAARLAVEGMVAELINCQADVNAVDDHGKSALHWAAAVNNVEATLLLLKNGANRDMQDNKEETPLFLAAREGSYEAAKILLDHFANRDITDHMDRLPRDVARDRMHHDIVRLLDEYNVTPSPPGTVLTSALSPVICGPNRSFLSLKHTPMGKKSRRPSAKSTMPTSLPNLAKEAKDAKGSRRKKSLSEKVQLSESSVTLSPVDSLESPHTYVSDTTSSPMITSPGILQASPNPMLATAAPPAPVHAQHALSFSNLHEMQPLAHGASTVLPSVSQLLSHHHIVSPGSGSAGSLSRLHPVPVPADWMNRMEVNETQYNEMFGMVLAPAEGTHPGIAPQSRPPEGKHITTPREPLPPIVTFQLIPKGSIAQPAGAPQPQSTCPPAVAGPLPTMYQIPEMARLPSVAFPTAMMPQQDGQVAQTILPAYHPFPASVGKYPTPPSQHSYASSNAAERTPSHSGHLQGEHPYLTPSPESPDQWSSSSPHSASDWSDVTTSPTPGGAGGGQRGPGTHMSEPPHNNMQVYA
Sequence of Pro-neuregulin-1, membrane-bound isoform (Homo sapiens) (Q02297 whole entry, looked up, the tested form may be a part, canonical isoform): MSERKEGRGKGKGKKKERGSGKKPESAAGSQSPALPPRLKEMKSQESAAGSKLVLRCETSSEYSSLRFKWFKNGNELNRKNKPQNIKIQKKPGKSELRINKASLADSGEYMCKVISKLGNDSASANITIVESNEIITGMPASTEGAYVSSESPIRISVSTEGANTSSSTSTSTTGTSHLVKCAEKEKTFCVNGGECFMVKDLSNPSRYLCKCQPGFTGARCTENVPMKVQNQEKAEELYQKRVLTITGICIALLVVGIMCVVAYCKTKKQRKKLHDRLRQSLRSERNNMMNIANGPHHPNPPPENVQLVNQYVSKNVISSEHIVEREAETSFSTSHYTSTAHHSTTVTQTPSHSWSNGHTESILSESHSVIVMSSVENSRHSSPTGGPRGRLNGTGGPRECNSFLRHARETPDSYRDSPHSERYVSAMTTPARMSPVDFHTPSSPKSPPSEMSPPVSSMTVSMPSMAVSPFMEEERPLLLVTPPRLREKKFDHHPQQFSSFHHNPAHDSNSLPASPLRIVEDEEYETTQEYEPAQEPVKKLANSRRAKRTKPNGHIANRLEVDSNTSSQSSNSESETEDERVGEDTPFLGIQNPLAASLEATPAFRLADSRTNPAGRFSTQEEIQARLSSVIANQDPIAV

| SMILES | composite z-score [1] | composite z-score [2] | composite z-score [3] | composite z-score [4] | composite z-score [5] | composite z-score [6] | composite z-score [7] | z-score [8] | composite z-score [9] | composite z-score [10] | composite z-score [11] | z-score [12] | z-score [13] | z-score [14] | composite z-score [15] | z-score [16] | composite z-score [17] | composite z-score [18] | composite z-score [19] | composite z-score [20] |
| --- | --- | --- | --- | --- | --- | --- | --- | --- | --- | --- | --- | --- | --- | --- | --- | --- | --- | --- | --- | --- |
| CCCCN1CC=CC23O[C@@H]4/C=C\CCC(C)OC(=O)C4[C@H]2C(=O)N(CCO)[C@@H]3C1=O (stereo not given in full) | 0.19 | 1.97 | -0.117 | -0.206 | -0.722 | 0.19 | 1.12 | -0.093 (inactive) | -0.14 | -0.3 | -0.314 | -1.64 (inactive) | -1.02 (inactive) | -1.2 (inactive) | 3.4 | 2.26 (inactive) | 0.0469 | -0.19 | -0.342 | -0.157 |
| [N-]=[N+]=NCc1ccccc1[C@H]1OC(c2ccc(OCCCO)cc2)=N[C@@]1(Cc1ccccc1N=[N+]=[N-])C(N)=O | 0.0097 | 0.998 | 0.05 | 0.995 | 1.54 | 1.7 | 1.11 | 4.46 (inactive) | 1.76 | -0.156 | 1.56 | 0.61 (inactive) | -0.678 (inactive) | -1.39 (inactive) | 3.31 | 0.0539 (inactive) | 0.0573 | 0.412 | 1.09 | 0.0009 |
| CCCCC(=C=CC[C@H](O)c1ccccc1OCCO)CCO | -0.121 | -0.46 | -0.0579 | 0.656 | -0.543 | 1.4 | 0.787 | 0.125 (inactive) | -0.299 | 0.0749 | 0.95 | 0.149 (inactive) | -0.211 (inactive) | -0.34 (inactive) | 1.04 | 0.288 (inactive) | -0.19 | -0.0419 | -0.102 | -0.0664 |
| NCCCCCCNC(=O)[C@@H]1C[C@@H]2C(=O)NCC(=O)N2[C@@H]1c1cccc(OCCO)c1 | 0.403 | 0.641 | 0.047 | 0.847 | 1.2 | 0.982 | 1.22 | 0.726 (inactive) | 0.543 | 0.385 | 1.37 | -0.205 (inactive) | -0.542 (inactive) | -0.138 (inactive) | 2.11 | 1.04 (inactive) | 0.0997 | 1.12 | 0.783 | 0.0988 |
| CCOC(=O)C[C@H]1[C@H](OC(=O)c2ccccc2-c2ccccc2)[C@@H](NC(=O)CC(C)C)c2cc(OCCCO)ccc2N1C(=O)c1ccccc1 | -0.565 | 0.115 | -0.0632 | 0.351 | 0.527 | 0.092 | 0.606 | 0.077 (inactive) | 0.324 | -0.137 | 0.768 | -0.959 (inactive) | -0.613 (inactive) | -1.52 (inactive) | 0.583 | 0.482 (inactive) | -0.0859 | 1.3 | 1.09 | -0.159 |
| C=CCNC(=O)[C@H]1[C@@H]2C(=O)O[C@@H](c3ccccc3)[C@@H](c3ccccc3)N2[C@@H](c2ccc(O)cc2)[C@]12C(=O)N(C(=O)OCCOC)c1ccc(C#Cc3ccc(OC)cc3)cc12 | 0.165 | 0.383 | 0.0106 | 0.978 | 0.759 | 0.788 | 0.995 | 0.75 (inactive) | 0.307 | -0.0672 | 1.42 | 0.622 (inactive) | 0.074 (inactive) | 1.66 (inactive) | 2.23 | -0.866 (inactive) | -0.0302 | 0.44 | 0.892 | 0.0219 |
| COc1ccc(C(O)C2C=CC3C(=O)N(C)C(=O)C3N2Nc2ccccc2)cc1 (stereo not given) | 0.402 | 0.467 | 0.042 | 0.701 | 1.7 | 2.03 | 1.27 | 1.71 (inactive) | 0.791 | -0.271 | 1.29 | -0.0991 (inactive) | -0.546 (inactive) | 0.695 (inactive) | 3.3 | -0.238 (inactive) | 0.156 | -0.357 | 1.06 | 0.147 |
| O=C1O[C@H](c2ccccc2)[C@H](c2ccccc2)N2[C@H]1[C@@H](C(=O)O)[C@]1(C(=O)Nc3ccccc31)[C@H]2c1ccc(OCCO)cc1 | -0.442 | -0.0349 | -0.0112 | 0.334 | 0.239 | 1.57 | 1.04 | 0.248 (inactive) | 0.215 | 0.176 | 1.53 | -0.0404 (inactive) | 0.414 (inactive) | -0.303 (inactive) | 3.27 | 1.36 (inactive) | -0.065 | 0.286 | 0.33 | -0.177 |
| CC[C@@H]1C=C(C(=O)O)[C@H](c2cccc(Cl)c2)N1S(=O)(=O)c1ccc(C)cc1 | 0.0801 | 0.969 | 0.0263 | 0.516 | 1.36 | 1.27 | 0.855 | -1.53 (inactive) | 0.177 | 0.0424 | 0.877 | -0.848 (inactive) | -0.874 (inactive) | -0.177 (inactive) | 3.5 | -0.944 (inactive) | 0.0595 | -0.791 | -0.118 | -0.128 |
| C=C(CCCC)C(=O)CC[C@@H](OC(C)=O)c1ccc(OCCO)cc1 | 0.0324 | 1.11 | -0.0909 | 1.01 | -0.626 | 0.409 | 1.02 | -0.0798 (inactive) | 0.0685 | -0.134 | 1.01 | -1.58 (inactive) | -2.48 (inactive) | -0.679 (inactive) | 0.742 | 0.44 (inactive) | -0.178 | 1.53 | 1.13 | -0.216 |
